According to PubChem BioAssay AID588453 (National Center for Advancing Translational Sciences (NCATS), 2011):
Among all 390,000 compounds or so, about 4,000 (1%) were called active. Inconclusive results (about 4%) are left out. The entries come from a sample that favours actives as a whole. A number with no mark means an inactive call. Calls follow the shape of the dose curve; as a rule, active = well fitted inhibition curve with a large enough effect; inconclusive = small, poorly fitted or top-dose-only effect; inactive = no such curve, though single readings can be large or run the other way.

biological target: Thioredoxin reductase 1, cytoplasmic (Rattus norvegicus) (UniProt O89049); assay: qHTS Assay for Inhibitors of Mammalian Selenoprotein Thioredoxin Reductase 1 (TrxR1): qHTS; settings: recombinant rTrxR1, NADPH fluorescence consumption, selenite substrate; series mostly up to 114 µM; activity change, negative = inhibition: at the top concentration; also: nearly all actives have a fitted effect of over 65% in size
Sequence (O89049 whole entry, looked up): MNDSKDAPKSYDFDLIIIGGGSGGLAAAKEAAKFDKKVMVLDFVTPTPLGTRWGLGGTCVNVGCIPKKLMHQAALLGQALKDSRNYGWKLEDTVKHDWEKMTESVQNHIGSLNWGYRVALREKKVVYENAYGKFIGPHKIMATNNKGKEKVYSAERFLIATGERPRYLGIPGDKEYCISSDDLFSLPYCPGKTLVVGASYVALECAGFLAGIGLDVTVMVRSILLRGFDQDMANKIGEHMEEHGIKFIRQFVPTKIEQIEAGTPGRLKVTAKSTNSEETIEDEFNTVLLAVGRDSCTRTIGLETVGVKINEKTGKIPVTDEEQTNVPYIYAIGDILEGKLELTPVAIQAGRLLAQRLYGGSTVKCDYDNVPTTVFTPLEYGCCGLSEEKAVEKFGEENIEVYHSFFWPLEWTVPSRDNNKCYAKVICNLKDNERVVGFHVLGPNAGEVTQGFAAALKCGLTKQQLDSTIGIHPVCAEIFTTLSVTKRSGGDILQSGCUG
In short: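 Rat TrxR1 (90 nM in the dispensed reagent) was pre-reduced with 400 uM NADPH for 5 min at room temperature, then incubated with compound for 15 min. After 400 uM selenite was added, NADPH fluorescence (Ex 340/Em 450 nm) was followed for 8 min.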
% is scaled to controls: 0 for no effect and ±100 for the full control effect; potency is read from the fitted curve at half-maximal effect.

Structure (SMILES) | activity change, negative = inhibition | Potency
O=C(NCc1ccccn1)[C@]1(C(F)(F)F)C[C@H](CCc2ccccc2)CCCO1 | 6.98% | –
CN(C)c1ccc(/C=c2\[nH]c(=O)/c(=C/c3ccc(N(C)C)cc3)[nH]c2=O)cc1 | 9.58% | –
CC(C)c1ccc(S(=O)(=O)Nc2ccc(O)c(Sc3nc4ccccc4s3)c2)cc1 | -12.7% | –
Cc1cccc(NC(=O)CN2CCCN(S(=O)(=O)c3ccc(Br)s3)CC2)c1 | – | 12.6 µM (active)
Cc1ccccc1-n1nc(C)c2cc(C(=O)NC3CC3)sc21 | 3.32% | –
O=c1c(NCc2cccs2)nccn1-c1ccccc1 | 14.5% [at 57.1 µM] | –
Cc1cc(C)c(NC(=O)CN2C(=O)c3cccnc3Oc3ccc(Cl)cc32)c(C)c1 | 12% | –
Cc1ccc(-c2cc(C(F)(F)F)c(C#N)c(SCC(=O)Nc3ccccc3)n2)cc1 | 12.9% | –
Cc1cc(O)ccc1NC1=CC(=O)CC(C)(C)C1 | -14.1% [at 57.1 µM] | –
CC(C)CNC(=S)NNC(=O)c1nn(C)cc1Cl | -12.6% [at 57.1 µM] | –
O=S(=O)(Nc1ccc2nc(-c3cccc(Cl)c3)oc2c1)c1ccccc1 | 26.9% | –
CSc1nnc(NC(=O)c2nc(S(=O)(=O)Cc3ccc(C)cc3)ncc2Cl)s1 | – | 15.8 µM (active)
CCOc1ccc(N2C(=O)CN(c3cccc4ccccc34)C2=S)cc1 | 14.6% [at 57.1 µM] | –
CCOC(=O)C1CCN(c2csc3ccc(C)cc3c2=O)CC1 | -0.301% [at 57.1 µM] | –
Cc1cc(NC(=O)CCS(=O)(=O)c2ccc(F)cc2)no1 | – | 44.7 µM (active)
CC(C)(C)N1CC(c2nc3ccccc3n2Cc2ccc(F)cc2)CC1=O (stereo unspecified) | 6.6% | –
Cc1nccc(-c2ccc(-n3c(C)ccc3C)cc2)n1 | – | 79.4 µM (active)
COc1ccc(-c2nc(CN3CCN(c4ncccn4)CC3)c(C)o2)cc1C | 24.7% [at 57.1 µM] | –
Cn1c(=O)cc(OCC(=O)N2CCN(c3ccccc3)CC2)c2ccccc21 | 20.6% | –
O=C1CN(Cc2ccccc2)S(=O)(=O)c2ccccc21 | -21.6% | –
COc1cc(C(=O)NCC(c2ccc(Cl)cc2)N2CCOCC2)cc(OC)c1OC (stereo unspecified) | 8.59% | –
CCOc1cccc(C(=O)Nc2nnc(S(=O)(=O)N(C)c3ccc(C)cc3)s2)c1 | 20.4% | –
COc1ccc(N=Nc2c(-c3ccc(OC)cc3)[nH]oc2=O)cc1 | 19.7% [at 57.1 µM] | –
CCOc1ccc(C2CC(=O)c3c([nH]c(C(=O)OCc4ccccc4)c3C)C2)cc1 (stereo unspecified) | 23% | –
CCn1c(SCC(=O)NNC(=O)c2ccc(OC)cc2)nnc1C(C)C | 23.6% [at 57.1 µM] | –
Cc1ccc(C)n1-c1ccncc1 | -10.9% | –

Structure (SMILES) | activity change, negative = inhibition | Potency
COc1cc2nc(Cl)nc(NC3CC3)c2cc1OC | -0.97% | –
Cn1c(SCC(=O)N2CCCC2)nnc1-c1cccs1 | -0.504% | –
COc1cc(CNC(=O)c2cc3n(n2)CCCN(Cc2cccc(F)c2)C3=O)cc(OC)c1OC | 10.6% [at 57.1 µM] | –
CN(C)S(=O)(=O)c1ccc(C(=O)N(Cc2cccnc2)c2nc3c(F)cc(F)cc3s2)cc1 | 1.57% [at 57.1 µM] | –
CCOc1ccc(C(C)=O)cc1COC(=O)CN1C(=O)NC2(CCCC2)C1=O | – | 28.2 µM (active)
CCOC(=O)c1c(-c2ccc(C)cc2C)csc1NC(=O)CSc1nnnn1C | -2.88% | –
COc1cccc(CNC(=O)CCc2nc(-c3ccc(C)cc3)no2)c1 | 7.09% | –
COC(=O)C1=C(C)N(c2ccc(C)cc2)/C(=C/c2ccc(O)cc2)C1=O | 9.2% | –
CCOc1ccc(OCC)c(Nc2nc3ccccc3n3nnnc23)c1 | – | inactive
COc1cccc(CNC(=O)Cc2csc3nc(-c4ccccc4)cn23)c1 | 18.4% [at 57.1 µM] | –
Cc1cccc([C@H]2[C@@H]3C=CC[C@@H](C)[C@@H]3C(=O)N2Cc2ccccc2)c1 | 1.61% | –
COc1cccc2sc(N(CCCN(C)C)C(=O)CCS(=O)(=O)c3ccccc3)nc12 | – | 1.58 µM (active)
Cc1ccc(S(=O)(=O)N(Cc2nc(-c3ccc(Cl)cc3)no2)C2CCCCC2)cc1 | 32.3% | –
COc1ccc(C2C(=O)N(C3CCCCCC3)CC(=O)N2CCc2ccc(Cl)cc2)cc1OC (stereo unspecified) | 23.7% [at 57.1 µM] | –
O=C(NCCC1=CCCCC1)c1ccc2c(c1)N(Cc1ccccc1F)C(=O)c1ccccc1S2(=O)=O | 41.9% | –
Cc1ccc(C2=C/C(=C\c3cccnc3)C(=O)O2)cc1 | 31.3% | –
COc1c(O)ccc2c1CN1CCc3cc4c(cc3C1C2)OCO4 (stereo unspecified) | – | 50.1 µM (active)
O=C(/C=C/Sc1ncn[nH]1)c1ccc(Cl)cc1 | – | 0.447 µM (active)
COc1ccccc1/C=C/C(=O)NC(=S)N1CCOCC1 | 18.3% [at 57.1 µM] | –
Oc1ccc(CNc2ccccc2O)cc1 | – | 7.94 µM (active)
Cc1ccc(CN(C(=O)COc2ccc(Cl)cc2C)C2CCS(=O)(=O)C2)o1 (stereo unspecified) | -11.1% | –
CN(C)c1ccc(/C=N\Nc2ccc([N+](=O)[O-])cc2[N+](=O)[O-])cc1Cl | 26.5% [at 0.0914 µM] | –
O=C(NC1CC(=O)N(c2ccc(Cl)cc2)C1)C1CCCC1 (stereo unspecified) | 2.69% [at 57.1 µM] | –
COc1ccc2c(c1OC)C(=O)OC2Nc1nc(-c2ccccc2)cs1 (stereo unspecified) | – | 4.47 µM (active)
O=[N+]([O-])c1ccc(/C=C/c2ccc3cccnc3c2)cc1 | 5.43% | –
